# Bioassay records deposited in PubChem BioAssay by National Center for Advancing Translational Sciences (NCATS).
# Only some compounds are listed: those with a hit (about 3.2% of all), similar ones and a draw of the others.
# USP1 inh – blocks the human USP1/UAF1 deubiquitinase complex | O94782 | recombinant USP1/UAF1, Ub-Rhodamine cleavage fluorescence | Potency, µM (series often up to 57.1 µM), for inactives: at the top dose activity change, negative = inhibition, most hits filed as inhibitors | actives 0.23% (n = 390,000) | AID 743255; also: potency is read from the fitted curve at half-maximal effect; nearly all actives have a fitted effect of over 60% in size
#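 In this screen, compounds sit with the deubiquitinase complex (1nM) for 15 min at room temperature before Ub-Rho is added at 150nM final. Fluorescence rise is then followed for 6 reads every 60 seconds.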
# Coupling enz – inhibits coupling enzyme system, counter-screen for aldolase hits | coupling enzyme system counterscreen, AmpLite Red fluorescence | activity change, negative = inhibition, % at 58.2 µM, hits read low | actives 0.67% (n = 290,000); in the data active = activity change below about -30%
#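 Counterscreen lacking aldolase: glyceraldehyde-3-phosphate coupling-enzyme reagent preincubated 10 min at RT with compound (at 57.5 uM final), then substrate/coupling system with AmpLite Red added; fluorescence read at 525/598 nm after 20 min RT.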
# PLK1 PBD block – PLK1 (human) polo-box domain binding inhibition. P53350. Plk1 PBD binding of FITC phosphopeptide, fluorescence polarization. Potency, µM, inactives show max response, negative = inhibition, actives largely listed as inhibitors. actives 2.8% (n = 360,000). AID 720504; also: potency is read from the fitted curve at half-maximal effect; series mostly up to about 57 µM; nearly all actives have a fitted effect of over 65% in size
# VDR inhibitor – vitamin D3 receptor (human) inhibition; P11473; VDR-SRC2-3 peptide fluorescence polarization, 2 h; Potency, µM, for the others: max response, negative = inhibition, usual class: inhibitors; actives 0.93% (n = 400,000); also: potency is read from the fitted curve at half-maximal effect
# Target sequence (P11473 whole entry, looked up): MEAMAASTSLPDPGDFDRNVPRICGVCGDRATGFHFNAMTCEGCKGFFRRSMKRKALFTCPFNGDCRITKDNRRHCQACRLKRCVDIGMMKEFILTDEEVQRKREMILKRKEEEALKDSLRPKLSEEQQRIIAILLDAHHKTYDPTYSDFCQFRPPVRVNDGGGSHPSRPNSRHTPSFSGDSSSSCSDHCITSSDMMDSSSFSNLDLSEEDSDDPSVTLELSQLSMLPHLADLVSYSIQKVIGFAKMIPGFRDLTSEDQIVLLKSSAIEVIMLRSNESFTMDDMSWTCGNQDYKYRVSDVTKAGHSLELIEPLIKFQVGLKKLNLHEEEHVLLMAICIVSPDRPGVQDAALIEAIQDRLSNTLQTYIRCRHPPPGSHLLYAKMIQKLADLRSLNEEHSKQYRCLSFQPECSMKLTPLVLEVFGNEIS
#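 Inhibition of the VDR/SRC2-3 peptide interaction is quantified by fluorescence polarization. Compounds (23 nl, pintool) incubate with the reagents for 2 hours at ambient room temperature.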
# GALK inhibitor – galactokinase (human) inhibition. P51570. Purified GALK, Kinase-Glo residual ATP luminescence. Potency, µM (titrated, usually from 57.5 µM), inactives show at the top dose activity change, negative = inhibition, most hits filed as inhibitors. actives 0.007% (n = 270,000); also: potency is read from the fitted curve at half-maximal effect
#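 Galactose (100 uM) and ATP (35 uM) were turned over by 5 nM GALK for 1 h at RT. Kinase-Glo Plus then converted the remaining ATP into a luminescent signal.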
# USP2a inh – blocks human ubiquitin-specific protease USP2a. O75604. USP2 core, Ub-CHOP2 coupled fluorogenic reporter, 485/531. Potency, µM (titrated, usually from 38.3 µM), without a hit: top-dose activity change, negative = inhibition, actives largely listed as inhibitors. actives 0.01% (n = 330,000);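 also: potency is read from the fitted curve at half-maximal effect; plate controls were DMSO wells for no effect and full inhibition by NEM control for full effect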
#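 Deubiquitinase activity read as fluorescence (485/531 nm) after Ub-CHOP2 cleavage activates the enterokinase reporter on its substrate; USP2 core 10nM, Ub-CHOP2 and substrate 25nM each, 30min compound preincubation then 60min RT; data normalized to NEM, curves fitted.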
# Active calls of the source: *; ? = inconclusive; . = no result given. Unless noted, calls follow the shape of the dose curve; as a rule, active = well fitted curve in the direction sought with a large enough effect; inconclusive = small, poorly fitted or top-dose-only effect, or another doubt; inactive = no such curve, though single readings can be large; an effect the other way counts as inactive or inconclusive. Unless noted, % is scaled to controls: 0 for no effect and ±100 for the full control effect.
SMILES,USP1 inh,Coupling enz,PLK1 PBD block,VDR inhibitor,GALK inhibitor,USP2a inh
CC(C(=O)N(C)C1CCS(=O)(=O)C1)N1C(=O)/C(=C/c2ccc(F)cc2)SC1=S (centres undefined),-24.4%,.,?,79.4µM*,-10.4%,-0.1%
CCC(C)NC(=O)CSc1c2c(nc3ccccc13)CCCC2 (centres undefined),-26.0%,-0.8,16.8µM*,-13.3%,3.2%,0.2%
CC(=O)C1=C(O)C(=O)N(Cc2ccco2)C1c1ccccc1 (centres undefined),-23.6%,-7.0,1.5%,-0.5%,4.9%,0.6%
O=C(O)c1cccc2c(-c3ccccc3)c(-c3ccccc3)[nH]c12,-17.0%,19.6,23.8µM*,-19.5%,.,-6.4%
COc1ccc2c(c1)CC/C(=C/c1ccncc1)C2=O,-7.5%,0.2,-14.4%,?,.,0.3%
CN(C)c1nc(N)nc2c1ncn2C1OC(CO)CC1O (centres undefined),.,.,-9.9%,.,.,.
CC[N+]1(C)CCC(O)(/C=C/c2ccccc2)C(C(=O)/C=C/c2ccccc2)C1 (centres undefined),?,.,?,50.1µM*,.,.
Cc1ccc(C(=O)c2ccc([N+](=O)[O-])cc2)cc1,-5.9%,0.0,0.4%,0.4%,-2.0%,-2.0%
CN(C)C(=S)Nc1ccc(Br)c(Cl)c1,?,1.5,-3.8%,-12.4%,6.3%,0.4%
CCC1CC2(C)NC(=O)c3c(sc4c3CC(C)(C)OC4)N2C1=O (centres undefined),-5.3%,1.0,11.9µM*,?,0.7%,0.3%
O=S(=O)(c1ccc(Cl)cc1)N1CCN(C2CCCCCC2)CC1,-3.7%,6.3,1.2%,1.3%,-1.5%,-0.9%
CCOC(=O)C1=C(C)OC(N)=C(C#N)C1c1c(C)nn(-c2ccccc2)c1Cl (centres undefined),?,-51.3*,-27.4%,70.8µM*,0.8%,0.2%
O=C(NCCNC(=O)c1ccc(F)cc1)c1ccc(F)cc1,-21.4%,.,-13.6%,-4.6%,.,.
C/C=C(\C)C(=O)Nc1cccc(C2=NOC3(C2)C[C@@H](C(N)=O)N(C(=O)c2ccccc2C(=O)c2ccccc2)C3)c1 (some centres undefined),-23.8%,2.2,-8.5%,1.4%,-1.6%,-3.0%
O=C(NC1(N2CCOCC2)CC1)c1ccc(Cl)cc1,-28.1%,6.0,-7.9%,-12.1%,1.9%,-5.3%
O=C(O)CN1C(=O)/C(=C2\C(=O)N(Cc3ccccc3Cl)c3ccccc32)SC1=S,-7.8%,4.5,26.7µM*,-19.3%,-2.8%,2.1%
CC12CCC(=O)N1C(C(=O)NCCc1ccc(F)cc1)CS2 (centres undefined),-21.6%,.,-2.6%,10.1%,.,.
Cc1cc(C)cc(N(CC(=O)NCC2CCCO2)C(=O)CN2C(=O)COc3ccccc32)c1 (centres undefined),-11.2%,4.6,29.9µM*,-18.5%,-1.1%,1.4%
CCN(CC)CCSc1nc(O)c(-c2ccccc2)c(=O)n1-c1ccccc1,-10.8%,1.5,-7.7%,-5.0%,-0.1%,13.1%
CC(Nc1nc(-c2ccc3c(c2)NC(=O)CO3)cs1)c1ccccc1 (centres undefined),-5.8%,-4.6,16.8µM*,-8.1%,10.4%,2.1%
CCCC(=O)N(C1CC(C)C(C#N)(C#N)C1(C#N)C#N)N(C)C (centres undefined),2.3%,0.2,5.97µM*,8.91µM*,1.2%,4.0%
COc1ccc2c(c1)-c1nc(/N=C/c3c(O)ccc4ccccc34)sc1CC2,-24.6%,-38.3*,?,-22.9%,1.0%,3.4%
CCc1cc(=O)oc2cc(C)cc(OCc3nn[nH]n3)c12,-24.9%,19.5,2.3%,0.2%,0.6%,3.4%
CC1(C)CC(=O)C(N=Nc2ccc(-c3ccccc3)cc2)=C(O)C1,0.7%,1.7,-5.1%,-12.6%,-2.4%,0.7%
Cc1cccc(/C=C/C(=O)c2ccc(NC3=NCCCS3)cc2)c1,-21.1%,2.5,-14.6%,20µM*,-1.3%,0.9%
SMILES,USP1 inh,Coupling enz,PLK1 PBD block,VDR inhibitor,GALK inhibitor,USP2a inh
O=C(Nc1cc(S(=O)(=O)N2CCOCC2)ccc1O)c1ccc2c(c1)S(=O)(=O)c1ccccc1C2=O,-19.6%,4.3,10.6µM*,?,2.1%,-1.4%
COc1ccc(-n2nc3c(N4CCC(C(=O)NCCc5ccco5)CC4)nnc(C)c3c2C)cc1,-20.3%,1.4,26.7µM*,-24.4%,2.5%,3.8%
COc1cccc(/C=C/C(=O)c2ccc(NC3=NCCCS3)cc2)c1,-19.5%,-0.7,-7.7%,?,-5.9%,10.3%
Cc1oc(-c2cccc(Cl)c2)nc1CN1CCC(C(=O)NC2CC2)CC1,-12.8%,-1.1,21.2µM*,-26.9%,0.0%,-9.3%
O=C(COC(=O)CC1CC2CCC1C2)Nc1c(F)cccc1F (centres undefined),-9.2%,0.1,-10.1%,-1.9%,-1.0%,-0.8%
NC(=O)c1cc(-c2csc(NCCc3ccccc3)n2)ccc1O,-11.0%,0.0,29.9µM*,25.8%,15.9%,1.7%
CC1(C)CC(CC(=O)NNc2nc(-c3ccccc3)cs2)C(=O)O1 (centres undefined),-14.9%,-1.0,26.7µM*,?,0.8%,3.1%
Cc1ccc(C(=O)NCC(=O)NCCCc2ccccc2)s1,?,2.1,4.3%,-7.1%,-2.8%,0.1%
Fc1ccccc1C1CC(c2ccco2)=Nc2ccccc2S1 (centres undefined),-19.7%,4.9,-13.1%,79.4µM*,-2.4%,4.9%
O=C(c1ccccc1)N1CCN(c2ccc([N+](=O)[O-])c(NCc3cccnc3)c2)CC1,-21.9%,2.2,-5.1%,-4.6%,0.2%,3.9%
CC1CC(C)CN(C(=O)CSC2=Nc3ccccc3C3=NC(Cc4c[nH]c5ccccc45)C(=O)N23)C1 (centres undefined),-15.7%,1.4,7.2%,-2.2%,-0.1%,3.6%
Cn1c(OCc2ccco2)nc2c1c(=O)n(Cc1ccc(Cl)c(Cl)c1)c(=O)n2C,-14.0%,8.4,11.9µM*,-11.1%,2.3%,1.4%
COc1ccc(OCC(=O)NCc2nc(-c3ccccc3)no2)cc1,-18.2%,.,29.9µM*,-16.2%,.,.
O=C(c1cc(Br)ccc1Cl)N1CCN(c2ncccn2)CC1,-14.2%,-0.5,29.9µM*,?,5.6%,-0.1%
CN=c1sc2c(n1C)C(=O)c1ccccc1C2=O,15.8µM*,.,-24.7%,?,.,.
CCOC(=O)C1=C(c2ccccc2)NC(=S)NC1c1cc([N+](=O)[O-])ccc1OC (centres undefined),3.8%,.,-12.5%,-18.5%,0.8%,-1.2%
CCN(c1ccc(NC(=O)CSc2ccc3c(c2)OCCO3)cc1)C(C)C,-3.3%,.,-9.5%,1.4%,.,-0.3%
